Measurements as given in PubChem BioAssay (NCI).
The panel holds about 83,000 compounds, 20% with a hit somewhere; the sample as a whole holds those more often.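 Note: values are percent growth. 100 is the growth of untreated cells, values between 100 and 0 indicate rising inhibition; between -100 and 0 indicates cell death.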 Active and inactive are the calls of the source. The calls were made as follows: active = growth percent below 10; inactive = the rest.

System: HL-60(TB) leukemia
Experiment: NCI-60 one-dose screen, 48 h (100 = growth as untreated, 0 = no growth, -100 = all killed)
Details: 10 µM unless noted

Row | Compound | growth
1 | COc1ccc2cc(C(=O)N3CCC([C@@H](C)C(=O)NCc4ccc5c(c4)OCO5)CC3)[nH]c2c1 | 91% [50 µM] (inactive)
2 | COc1cc2ncnc(NC3CCC(O)CC3)c2cc1OC (centres undefined) | 97.7% (inactive)
3 | CCN=C1C=CC(=C(c2ccc(N(C)C)cc2)c2ccc(N(C)C)cc2)c2ccccc21 | -9.26% (active)
4 | N#CC1=C(NC=O)Oc2c(ccc3ccccc23)C1c1ccccc1 (centres undefined) | 18.1% (inactive)
5 | [Ag].[Ag].[NH-]S(=O)(=O)c1ccc(N=Nc2cc(N=Nc3ccc(S([NH-])(=O)=O)cc3)c3c(NC(=O)C(Cl)Cl)cccc3c2OC(=O)C(Cl)Cl)cc1.[c-]1nccs1.[c-]1nccs1 | 44.2% (inactive)
6 | CCCC/C(CC)=N\NS(=O)(=O)c1ccc([N+](=O)[O-])cc1 | 92.2% (inactive)
7 | COc1cc(-c2cc(-c3ccc(Nc4nc(Nc5ccc(Cl)cc5)nc(Nc5ccc(Cl)cc5)n4)cc3)no2)cc(OC)c1OC | -68.2% (active)
8 | C[C@]12CC[C@@H]3c4ccc(O)cc4CC[C@H]3[C@@H]1CC[C@@H]2NS(=O)(=O)c1ccc(C(F)(F)F)cc1 | 19.5% (inactive)
9 | CN1CCN(C(=O)[C@@]2(C)CC[C@]3(C)CC[C@]4(C)C(=CC[C@@H]5[C@@]6(C)C/C(=C/c7ccncc7)C(=O)C(C)(C)[C@@H]6CC[C@]54C)[C@@H]3C2)CC1 | -8.87% (active)
10 | CC(C)(C)c1nn(-c2ccccc2)c2c1CC1(CN2Cc2ccc(Cl)cc2)C(=O)c2ccccc2C1=O | 90.8% (inactive)
11 | COc1ccc2c(c1)/C(=C/c1c(-c3cc(OC)c(OC)c(OC)c3Br)nc3sccn13)C(=O)N2 | 77.1% (inactive)
12 | O=C(O)c1ccc(-n2cc(/C=N/Nc3ccc(F)cc3)c(-c3cccc(C(F)(F)F)c3)n2)cc1 | 34.3% (inactive)
13 | Cc1nc2sc(C(=O)Nc3cccc(Br)c3)c(N)c2cc1C(O)c1ccccc1 (centres undefined) | -27.4% (active)
14 | COc1cc(/C=C(/c2ccccc2)[N+](=O)[O-])c(OC)c2c1OCO2 | -23% (active)
15 | CC(C)CC(NC(=O)C(CCCN=C(N)N)NC(=O)OCc1ccccc1)C(=O)NC(CNC(=O)/C=C/c1ccccc1)C(C)C (centres undefined) | 102% (inactive)
16 | O=C(N/N=C/C=C/c1ccc([N+](=O)[O-])o1)c1cc2ccccc2cc1O | 3.51% (active)
17 | Cn1c(=O)c2c(nc3n(-c4ccc(Cl)cc4Cl)c(Sc4nc(-c5ccccc5)c(C#N)c(=O)[nH]4)cn23)n(C)c1=O | 76.5% (inactive)
18 | CC(=O)c1cc(C(=O)c2ccc3c(c2)Sc2ccccc2N3)c2c(C)cccn12 | -4.53% (active)
19 | Nc1c(C(=O)NC2CCCCC2)sc2nc3c(cc12)C(=O)CCC3 | 95.2% (inactive)
20 | CNC(=O)c1cc(Oc2ccc3c(c2)sc2nc(-c4ccc(NC(=O)Nc5ccc(Cl)c(C(F)(F)F)c5)cc4)cn23)ccn1 | 32.2% (inactive)
21 | Cc1ccc(Oc2c(/C=N/NC(=O)Cn3c(=O)sc4ccccc43)c(C)nn2-c2ccccc2)cc1 | 4.2% (active)
22 | CCCCCCCCN(CCCCCCCC)CCCCCCNc1cc(OC)cc2cccnc12 | 83.6% (inactive)
23 | CCOC(=O)c1nn(C2CCCCO2)c2ccc(NC(=O)Cn3nnc4ccccc43)cc12 (centres undefined) | 98.8% (inactive)
24 | CC1=C(C#N)C(=O)NC(C)C1 (centres undefined) | 91% (inactive)
